rTrxR1 inhibitor: inhibitors of rat thioredoxin reductase 1 | hit rate 1% among 390,000 | recombinant rTrxR1, NADPH fluorescence consumption, selenite substrate | Potency, µM (highest dose often 114 µM), inactives show at the highest dose activity change, negative = inhibition, hits mostly inhibitors; also: nearly all actives have a fitted effect of over 65% in size
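Rat TrxR1 (90 nM in the dispensed reagent) was pre-reduced with 400 uM NADPH for 5 min at room temperature, then incubated with compound for 15 min. After 400 uM selenite was added, NADPH fluorescence (Ex 340/Em 450 nm) was followed for 8 min.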
GALK inhibitor: galactokinase (human) inhibition; P51570; Purified GALK, Kinase-Glo residual ATP luminescence; Potency, µM (titrated, usually from 57.5 µM), without a hit: top-dose activity change, negative = inhibition, actives largely listed as inhibitors; hit rate 0.007% among 270,000; AID 1868
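Human GALK (5 nM) with 35 uM ATP and 100 uM galactose in 20 mM HEPES pH 8.0, 5 mM MgCl2, 60 mM NaCl, 1 mM DTT, 0.01% BSA. After 1 h at room temperature, leftover ATP was read by Kinase-Glo Plus luminescence.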
PKM2 activator: increases activity of human pyruvate kinase M2; hit rate 0.34% among 260,000; P14618; purified PKM2, Kinase-Glo ATP luminescence, activation; response scale: 0% is enzyme alone, no compound; Potency, µM (top dose mostly 57.5 µM), inactives show at the highest dose activation, most hits filed as activators; also: nearly all actives have a fitted effect of over 55% in size
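hPK-M2, >95% pure; 0.1 mM ADP / 0.5 mM PEP final; imidazole pH7.2 buffer w/ 7 mM MgCl2, 50 mM KCl; 1 h RT; Kinase-Glo lum. Intermediate enzyme activity for dual inhibitor/activator qHTS.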
Apoferritin bind: binds horse apoferritin like a general anesthetic | Potency, µM (series often up to 77.5 µM), for the others: top-dose activity change, negative = displacement, hits mostly inhibitors | AID 485281 | apoferritin/1-aminoanthracene competitive binding, fluorescence | hit rate 0.074% among 350,000; also: nearly all actives have a fitted effect of over 20% in size
Target sequence (P02791 2-175 limits assumed): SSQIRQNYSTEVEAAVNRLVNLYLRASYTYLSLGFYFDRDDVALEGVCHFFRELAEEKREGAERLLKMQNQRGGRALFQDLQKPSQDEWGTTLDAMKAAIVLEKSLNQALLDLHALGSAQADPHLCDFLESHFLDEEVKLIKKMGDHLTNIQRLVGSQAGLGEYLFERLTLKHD
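Horse-spleen apoferritin (10 uM) in 50% saturated 1-aminoanthracene in PBS was incubated 10 min at room temperature with compound. Fluorescence (ex 380, em 535 nm) was normalized to free and bound 1-AMA, with concentration-response fitted by a four-parameter Hill equation.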
TrxR1 substrate: rat thioredoxin reductase 1 substrate activity; O89049; purified TrxR1 substrate turnover, NADPH consumption readout; Potency, µM (doses to about 114 µM), for the others: at the top dose activity change, negative = substrate turnover; hit rate 0.01% among 390,000; also: nearly all actives have a fitted effect of over 50% in size
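Rat TrxR1, dispensed at 90 nM, was prereduced with 400 uM NADPH (final) for 5 min at ~22 deg C, then incubated with compound 15 min before 400 uM selenite. A first-read NADPH fluorescence drop versus no-compound background flagged substrates.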
IDH1 R132H inh: inhibitors of human mutant IDH1 R132H. hit rate 0.093% among 390,000. Potency, µM (titrated, usually from 76.6 µM), for inactives: at the highest dose activity change, negative = inhibition, usual class: inhibitors. IDH1-R132H enzyme, NADPH consumption, diaphorase/resazurin fluorescence; also: nearly all actives have a fitted effect of over 65% in size
Target sequence (O75874 whole entry R132H, stated change not applied): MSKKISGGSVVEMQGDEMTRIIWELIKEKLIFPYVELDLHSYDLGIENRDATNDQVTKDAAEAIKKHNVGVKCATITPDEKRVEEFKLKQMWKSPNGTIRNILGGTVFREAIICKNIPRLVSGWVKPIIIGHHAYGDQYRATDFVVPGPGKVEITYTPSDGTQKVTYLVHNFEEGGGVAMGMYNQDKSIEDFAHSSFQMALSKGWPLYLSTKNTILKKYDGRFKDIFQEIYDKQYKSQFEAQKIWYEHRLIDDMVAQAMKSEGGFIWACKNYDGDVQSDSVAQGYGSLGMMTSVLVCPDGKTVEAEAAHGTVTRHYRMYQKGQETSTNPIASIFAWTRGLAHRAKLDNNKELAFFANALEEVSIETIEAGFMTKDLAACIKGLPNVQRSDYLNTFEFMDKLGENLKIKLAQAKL
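IDH1-R132H (0.5 ug/mL) preincubated 30 min with compound, then NADPH (0.016 mM) and alpha-KG (2 mM) added; 80 min at RT, pH 7.5. Remaining NADPH coupled via diaphorase/resazurin to fluorescence (540/590 nm); concentration-response curves normalized to no-enzyme control.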
Active calls of the source: *; i = inactive; ? = inconclusive; / = no result given; [ ] = dose if it differs, or a comment. Rows were chosen to be rich in hits. Some 1.3% of all compounds tested hit in one or more screens of this group. Calls follow the shape of the dose curve; as a rule, active = well fitted curve in the direction sought with a large enough effect; inconclusive = small, poorly fitted or top-dose-only effect, or another doubt; inactive = no such curve, though single readings can be large; an effect the other way counts as inactive or inconclusive. % is scaled to controls: 0 for no effect and ±100 for the full control effect; potency is read from the fitted curve at half-maximal effect.

SMILES	rTrxR1 inhibitor	GALK inhibitor	PKM2 activator	Apoferritin bind	TrxR1 substrate	IDH1 R132H inh
COc1ccc(/C=C/C(=O)c2c(O)c(OC)c3occc3c2OC)cc1OC	-34%	/	/	/	-2%	/
NC(N)=NS(=O)(=O)c1ccc(NC(=S)NC(=O)/C=C/c2ccccc2)cc1	34%	-2%	5%	-6%	5%	3%
COC(=O)c1ccc(NS(=O)(=O)c2c(C)nc3sccn3c2=O)cc1	1%	/	/	5%	-6%	-9%
O=C(Nc1ccc(C(=O)OCc2cc(=O)n3c4c(sc3n2)CCCC4)cc1)c1cccc(F)c1	28%[57.1 µM]	/	/	39%	7%[57.1 µM]	-11%
COc1ccc(C(=O)OCC(=O)NC(=O)NC2CCCC2)cc1[N+](=O)[O-]	9%	/	/	/	-5%[57.1 µM]	0%
COC(=O)c1ccccc1NC(=O)c1cnn2c1NC(=C1CC1)C=C2C(F)F	?	/	/	/	49%	/
O=C(CCS(=O)(=O)c1ccccc1)N(Cc1cccnc1)c1nc2ccc(F)cc2s1	3.2µM*	/	/	57%	1%[57.1 µM]	-17%
CN(C)c1ccc(/C=N/NC(=O)C(O)(c2ccccc2)c2ccccc2)o1	8.9µM*	1%	11%	-16%	0%	1%
O=C(C(=O)N1CCCc2ccccc21)c1c[nH]c2ccccc12	26%	0%	35µM*	?	8%	9%
O=C(Nc1ccc(N2CCCC2)cc1)C(Cl)c1ccccc1 (configuration not stated)	16µM*	3%	-7%	-16%	-3%	21%
COc1ccc2[nH]c(C(O)C(O)c3nc4c(OC)c(OC)ccc4[nH]3)nc2c1OC (configuration not stated)	21%	/	/	/	7%	/
CN(C)c1ccc2c(-c3ccccc3)c3ccc(=[N+](C)C)cc-3oc2c1	/	/	/	-12%	/	/
Nc1c(Br)cc(/C=C2\C=Cc3ccccc32)cc1Br	-8%	/	/	/	4%[0.0914 µM]	/
O=C1CSc2ccc(S(=O)(=O)CCC(=O)NC3CCCCC3)cc2N1	14µM*	1%	/	-15%	3%	-8%
CCc1ccc(CNC(=O)c2cnc3sc(N4CCCCCC4)nn3c2=O)cc1	11%[57.1 µM]	/	/	-9%	3%[57.1 µM]	-6%
O=C(c1ccco1)N1CCN(C(=O)c2sccc2-c2ccccc2)CC1	16µM*	-5%	18%	0%	5%[57.1 µM]	-4%
CC(C)C[C@H](N)c1nnc(SCc2ccc(Cl)cc2Cl)o1	10%	/	/	?	4%[11.4 µM]	-2%
O=c1/c(=C\c2cccnc2)sc2nc3ccccc3n12	-10%	0%	-1%	6%	-8%	3%
C=CCn1c(SCC(=O)NCc2ccco2)nc2ccccc2c1=O	-2%[57.1 µM]	7%	0%	-6%	0%[57.1 µM]	-6%
Cc1ccc(C)c(N2CCN(CCCNC(=O)c3ccc4nc(N5CCCCC5)sc4c3)CC2)c1	9%	/	/	-6%	0%	-4%
O=C(COC(=O)CC1CC2CCC1C2)NC(=O)NCc1ccco1 (configuration not stated)	-20%	0%	24%	13µM*	-4%	-5%
N#Cc1ccccc1NC(=O)C(=O)NCCc1csc(-c2ccc(C(F)(F)F)cc2)n1	31%[57.1 µM]	/	/	-9%	10%[57.1 µM]	2%
Nc1nnc(-c2ccncc2)s1	-5%[57.1 µM]	0%	-1%	-2%	82%[57.1 µM]	-2%
CCOc1ccc(C(=O)CC(C(=O)O)N2CCCCC2)cc1 (configuration not stated)	14µM*	/	/	/	-10%	-5%
Nc1sc2c(c1C(=O)c1ccccc1)CCCC2	?	-2%	0%	?	-9%	-7%
SMILES	rTrxR1 inhibitor	GALK inhibitor	PKM2 activator	Apoferritin bind	TrxR1 substrate	IDH1 R132H inh
CCCn1nc([N+](=O)[O-])c(C(C#N)c2nc3ccccc3s2)c(Cl)c1=O (configuration not stated)	1.6µM*	-1%	-16%	?	0%	1%
CCCCCCC(=O)N(O)C1CC(=O)N(c2ccc(C)cc2)C1=O (configuration not stated)	16µM*	-2%	28%	?	13%	7%
O=C(COC(=O)c1ccccn1)NC12CC3CC(CC(C3)C1)C2	-3%	0%	2%	7.9µM*	4%[57.1 µM]	11%
CC(C)(C)n1ncc2c(=O)n(Cc3ccc(F)cc3Cl)cnc21	2%	/	/	/	1%	/
Cc1ccc2nccc(/C=C/c3ccc(N(C)C)cc3)c2c1	-5%	/	/	/	-5%	/
c1cc2c3c(c1)CCC[N+]3(C1CCCCC1)CCC2	-17%	/	/	/	6%	/
CCN1CCc2nc(SCC(=O)Nc3ccc(OC)cc3)c(C#N)cc2C1	18µM*	1%	11%	-12%	-1%	6%
CC(/C=N/NC(=O)CSc1nc2ccccc2n1C)=C\c1ccco1	79µM*	0%	5µM*	?	-13%	3%
CCc1ccc(-c2nn(CC(=O)NC3CCCCC3)c3c2cnc2ccc(OC)cc23)cc1	31%[57.1 µM]	/	/	4%	8%[57.1 µM]	-10%
Cc1ccc(S(=O)(=O)NN=C2C3CC4CC(C3)CC2C4)cc1[N+](=O)[O-]	15%	0%	-7%	-2%	5%	5%
O=C(CCl)N=c1sccn1Cc1ccccc1Cl	25µM*	-2%	-6%	-15%	3%	8%
COc1ccc(NC(=S)Nc2nc(CC(=O)Nc3ccccc3OC)cs2)cc1	1µM*	3%	1%	2%	0%	7%
O=C(/C=C/c1ccco1)NC(=S)Nc1cccc([N+](=O)[O-])c1	20µM*	0%	17%	-7%	-2%[57.1 µM]	8%
COc1ccc(S(=O)(=O)N2CCN(C(=O)C3COc4ccccc4O3)CC2)cc1 (configuration not stated)	50µM*	/	/	/	-4%	4%
Cc1ccc(-c2csc(NC(=O)c3cccc(N4C(=O)CCC4=O)c3)n2)o1	20µM*	-4%	?	-11%	2%	0%
COc1ccc(-c2nc(-c3ccncc3)no2)cc1	8%	2%	/	1%	1%	-2%
O=C1C(Cl)=C(N2CCOCC2)C(=O)N1c1cccc(Cl)c1	?	5%	14µM*	?	-12%	-1%
CCOC(=O)COn1c(=O)c(-c2ccco2)[n+]([O-])c2ccccc21	8.9µM*	-1%	20%	-3%	8%	-6%

Compound activity as filed in PubChem BioAssay.
